Assay results as given in PubChem BioAssay AID1159580 (chemical genetic matrix, 2015).
Where “and” joins values, the source holds several entries; their conditions need not be identical. Identical values can stand only once. The whole screen tested about 5,500 compounds, of which about 2,000 (36%) were called active. Not shown: some 18% with an inconclusive outcome. No stated cut-off is given here; in the data, active means normalized growth mostly below about 0.91 (no sharp cut-off); inconclusive means no clear call, values can overlap the other calls; inactive means mostly above about 0.92. The list shows a part of the results.

Test: chemical genetic growth profiling, strain panel (AID 1159580);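 further: tested at 20 µM; growth read once vehicle control cultures reached saturation at 30 °C; 1 = growth at the plate median or of vehicle wells; lower values mean less growth of the strain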
Details: S. cerevisiae deletion strains, growth OD

Measured: normalized growth

CC(C)Cn1c(=O)n(C)c(=O)c2[nH]cnc21
inactive: locus YAL013W, strain DEP1, active compounds read low 0.999 | locus YAL021C, strain ccr4, active compounds read low 1.03 and 0.994 | locus YAL026C, strain drs2, active compounds read low 1 and 1.03 | locus YAL030W, strain snc1, active compounds read low 0.99 and 1 | locus YAL040C, strain CLN3, active compounds read low 0.982 | locus YBL061C, strain skt5, active compounds read low 0.992 and 1.02 | locus YBR009C, strain hhf1, active compounds read low 1.01 and 0.995 | locus YBR021W, strain FUR4, active compounds read low 0.966 | locus YBR023C, strain chs3, active compounds read low 1 and 1.01 | locus YBR171W, strain sec66, active compounds read low 0.998 and 1.03 | locus YBR229C, strain ROT2, active compounds read low 0.982 | locus YBR231C, strain swc5, active compounds read low 0.989 and 1.01 | locus YBR279W, strain paf1, active compounds read low 0.996 and 1 | locus YCL011C, strain gbp2, active compounds read low 1.01 and 1 | locus YCL016C, strain dcc1, active compounds read low 0.984 and 0.981 | locus YCL029C, strain bik1, active compounds read low 0.984 | locus YCL061C, strain MRC1 (second series), active compounds read low 0.984 | locus YCL061C, strain MRC1, active compounds read low 1 | locus YCL069W, strain vba3, active compounds read low 1 | locus YCR088W, strain abp1, active compounds read low 1 and 1.01 | locus YDL005C, strain med2, active compounds read low 1 and 1.01 | locus YDL035C, strain GPR1, active compounds read low 1.01 | locus YDL040C, strain nat1, active compounds read low 0.988 and 1.01 | locus YDL074C, strain BRE1, active compounds read low 1.03 | locus YDL101C, strain DUN1, active compounds read low 0.984 | locus YDL134C, strain PPH21, active compounds read low 0.991 | locus YDL185W, strain tfp1, active compounds read low 0.988 | locus YDL192W, strain arf1, active compounds read low 0.996 | locus YDR001C, strain nth1, active compounds read low 1 and 1.01 | locus YDR069C, strain doa4, active compounds read low 0.987 and 1.02 | locus YDR101C, strain arx1, active compounds read low 0.989 | locus YDR137W, strain rgp1, active compounds read low 0.976 and 0.984 | locus YDR150W, strain NUM1, active compounds read low 0.998 and 0.994 | locus YDR159W, strain sac3, active compounds read low 0.965 and 1.04 | locus YDR162C, strain NBP2, active compounds read low 1.03 | locus YDR195W, strain ref2 0.969 and 0.994 | locus YDR297W, strain sur2, active compounds read low 0.987 and 1 | locus YDR318W, strain mcm21, active compounds read low 0.974 | locus YDR334W, strain swr1, active compounds read low 1.04 and 1.03 | locus YDR335W, strain msn5, active compounds read low 1.01 | locus YDR363W, strain ESC2, active compounds read low 0.991 | locus YDR388W, active compounds read low 0.985 | locus YDR392W, strain spt3, active compounds read low 1 and 0.935 | locus YDR502C, strain sam2, active compounds read low 0.997 | locus YEL003W, strain gim4, active compounds read low 1.02 | locus YEL037C, strain rad23, active compounds read low 1.02 and 1.01 | locus YEL061C, strain CIN8 (second series), active compounds read low 1.03 and 1 | locus YEL061C, strain CIN8, active compounds read low 0.995 | locus YER002W, strain NOP16, active compounds read low 0.994 | locus YER015W, strain faa2, active compounds read low 1.01 and 1 | locus YER016W, strain bim1, active compounds read low 0.987 and 1.01 | locus YER110C, active compounds read low 0.977 | locus YER111C, strain swi4, active compounds read low 0.977 and 1.02 | locus YER155C, strain BEM2 (second series), active compounds read low 1.01 | locus YER155C, strain BEM2, active compounds read low 0.984 | locus YER167W, strain BCK2, active compounds read low 0.964 | locus YFR010W, strain ubp6, active compounds read low 1.01 and 1.03 | locus YGL078C, strain dbp3, active compounds read low 0.992 | locus YGL086W, strain mad1, active compounds read low 0.951 | locus YGL167C, strain pmr1, active compounds read low 0.995 and 1.01 | locus YGL173C, strain kem1, active compounds read low 1 and 1.02 | locus YGL227W, strain vid30, active compounds read low 0.973 and 1.01 | locus YGL240W, strain doc1, active compounds read low 1.02 and 1.03 | locus YGL248W, strain PDE1, active compounds read low 0.984 | locus YGL253W, strain hxk2, active compounds read low 1.01 and 1.04 | locus YGR078C, strain PAC10, active compounds read low 1.03 | locus YGR135W, strain pre9, active compounds read low 0.998 | locus YGR229C, strain SMI1, active compounds read low 1 | locus YGR252W, strain gcn5, active compounds read low 0.955 | locus YHR013C, strain ard1, active compounds read low 0.972 and 0.993 | locus YHR027C, strain rpn1, active compounds read low 0.994 and 1.01 | locus YHR030C, strain SLT2, active compounds read low 0.99 and 0.987 and 0.97 | locus YHR079C, strain IRE1 (second series), active compounds read low 0.996 | locus YHR079C, strain IRE1, active compounds read low 0.99 and 0.969 | locus YHR094C, strain hxt1, active compounds read low 0.985 | locus YHR129C, strain ARP1, active compounds read low 0.99 | locus YHR142W, strain chs7, active compounds read low 0.983 and 1 | locus YHR200W, strain rpn10, active compounds read low 0.982 | locus YIL066C, strain RNR3, active compounds read low 0.965 | locus YIL073C, strain SPO22, active compounds read low 0.944 | locus YIL125W, strain kgd1, active compounds read low 0.996 | locus YIR030C, strain dcg1, active compounds read low 0.987 | locus YJL092W, strain hpr5, active compounds read low 1.01 and 1 | locus YJL095W, strain BCK1 (second series), active compounds read low 0.991 and 1.01 | locus YJL095W, strain BCK1, active compounds read low 0.992 and 1.01 and 0.971 | locus YJL115W, strain asf1, active compounds read low 1.01 | locus YJL129C, strain trk1, active compounds read low 0.974 and 1 | locus YJL134W, strain LCB3, active compounds read low 0.984 | locus YJL154C, strain vps35, active compounds read low 1.01 | locus YJL164C, strain tpk1, active compounds read low 1 and 0.973 | locus YJL166W, strain qcr8, active compounds read low 1.02 and 1.01 | locus YJL168C, strain set2, active compounds read low 0.995 | locus YJL187C, strain SWE1 (second series), active compounds read low 0.998 | locus YJL187C, strain SWE1, active compounds read low 1 and 0.99 | locus YJR043C, strain POL32, active compounds read low 0.983 | locus YJR066W, strain TOR1, active compounds read low 0.923 and 0.916
